# Reference: PubChem BioAssay AID1159580 (chemical genetic matrix, 2015)
# Among all 5,500 compounds or so, about 2,000 (36%) were called active. Not shown: some 18% with an inconclusive outcome. Some of the results follow. Values without a mark were called inactive. No stated cut-off is given here; in the data, active means normalized growth mostly below about 0.91 (no sharp cut-off); inconclusive means no clear call, values can overlap the other calls; inactive means mostly above about 0.92.
# Experiment: chemical genetic growth profiling, strain panel (AID 1159580);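 further: tested at 20 µM; growth read once vehicle control cultures reached saturation at 30 °C; 1 = growth at the plate median or of vehicle wells; lower values mean less growth of the strain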
# Details: S. cerevisiae deletion strains, growth OD
# [1] = locus YDL101C, strain DUN1, active compounds read low
# [2] = locus YHR030C, strain SLT2, active compounds read low
smiles,measurement,setting,value
CC1=CC(C)(C)NC(=S)N1,normalized growth,"locus YAL013W, strain DEP1, active compounds read low",1.01
same,normalized growth,"locus YBR229C, strain ROT2, active compounds read low",1.01
same,normalized growth,[1],1
same,normalized growth,"locus YDR150W, strain NUM1, active compounds read low",0.981
same,normalized growth,"locus YEL061C, strain CIN8, active compounds read low",1.01
same,normalized growth,"locus YGR078C, strain PAC10, active compounds read low",1
same,normalized growth,"locus YGR229C, strain SMI1, active compounds read low",1.02
same,normalized growth,[2],1.06
same,normalized growth,"locus YHR087W, strain rtc3, active compounds read low",1
same,normalized growth,"locus YJR043C, strain POL32, active compounds read low",1
same,normalized growth,"locus YJR075W, strain HOC1, active compounds read low",1.01
same,normalized growth,"locus YKL190W, strain CNB1, active compounds read low",1.01
same,normalized growth,"locus YLR039C, strain RIC1, active compounds read low",1.01
same,normalized growth,"locus YLR058C, strain SHM2 (second series), active compounds read low",1
same,normalized growth,"locus YLR085C, strain ARP6, active compounds read low",0.984
same,normalized growth,"locus YLR262C, strain YPT6, active compounds read low",1.05
same,normalized growth,"locus YML094W, strain GIM5, active compounds read low",0.996
same,normalized growth,"locus YMR219W, strain ESC1, active compounds read low",1
same,normalized growth,"locus YMR263W, strain SAP30, active compounds read low",1.02
same,normalized growth,"locus YNL153C, strain GIM3, active compounds read low",0.997
same,normalized growth,"locus YNL298W, strain CLA4 (second series), active compounds read low",1
same,normalized growth,"locus YNL322C, strain KRE1, active compounds read low",1.01
same,normalized growth,"locus YNR030W, strain Alg12, active compounds read low",1.01
same,normalized growth,"locus YPL055C, strain LGE1, active compounds read low",0.984
same,normalized growth,"locus YPL241C, strain CIN2, active compounds read low",1.03
same,normalized growth,"locus YPR135W, strain CTF4, active compounds read low",1.06
Oc1ccc(-n2nnnc2SCc2ccc(OC(F)(F)F)cc2)cc1,normalized growth,"locus YAR019C, strain CDC15, active compounds read low",0.974
same,normalized growth,"locus YBL105C, strain PKC1, active compounds read low",0.971
same,normalized growth,"locus YBR135W, strain CKS1, active compounds read low",0.979
same,normalized growth,"locus YBR136W, strain MEC1, active compounds read low",0.975
same,normalized growth,"locus YBR160W, strain CDC28, active compounds read low",0.971
same,normalized growth,"locus YDL017W, strain CDC7, active compounds read low",0.982
same,normalized growth,"locus YDL028C, strain MPS1, active compounds read low",0.979
same,normalized growth,[1],0.988
same,normalized growth,"locus YDL108W, strain KIN28, active compounds read low",0.972
same,normalized growth,"locus YDL132W, strain cdc53, active compounds read low",0.984
same,normalized growth,"locus YDL214C, strain PRR2, active compounds read low",0.815
same,normalized growth,"locus YDR052C, strain DBF4, active compounds read low",0.984
same,normalized growth,"locus YDR054C, strain cdc34, active compounds read low",0.968
same,normalized growth,"locus YDR226W, strain ADK1, active compounds read low",0.98
same,normalized growth,"locus YDR477W, strain SNF1, active compounds read low",0.783
same,normalized growth,"locus YER123W, strain YCK3, active compounds read low",0.651
same,normalized growth,"locus YER133W, strain GLC7, active compounds read low",0.767
same,normalized growth,"locus YFL009W, strain cdc4, active compounds read low",0.975
same,normalized growth,"locus YFL029C, strain CAK1, active compounds read low",0.97
same,normalized growth,"locus YFR003C, strain YPI1, active compounds read low",0.98
same,normalized growth,"locus YFR019W, strain FAB1, active compounds read low",0.794
same,normalized growth,"locus YFR028C, strain CDC14, active compounds read low",0.97
same,normalized growth,"locus YGR040W, strain KSS1, active compounds read low",0.747
same,normalized growth,"locus YGR052W, strain FMP48, active compounds read low",0.577 (active)
same,normalized growth,"locus YGR092W, strain DBF2, active compounds read low",0.663
same,normalized growth,[2],0.554 (active)
same,normalized growth,"locus YHR079C, strain IRE1, active compounds read low",0.563
same,normalized growth,"locus YHR082C, strain KSP1, active compounds read low",0.617
same,normalized growth,"locus YHR205W, strain SCH9, active compounds read low",0.867
same,normalized growth,"locus YIL147C, strain SLN1, active compounds read low",0.984
same,normalized growth,"locus YJL095W, strain BCK1, active compounds read low",0.597
same,normalized growth,"locus YJL128C, strain PBS2, active compounds read low",0.932
same,normalized growth,"locus YJL157C, strain FAR1, active compounds read low",0.832
same,normalized growth,"locus YJR016C, strain ILV3, active compounds read low",0.977
same,normalized growth,"locus YJR066W, strain TOR1 (second series), active compounds read low",0.738
same,normalized growth,"locus YJR066W, strain TOR1, active compounds read low",0.647
same,normalized growth,"locus YKL048C, strain ELM1, active compounds read low",0.635 (active)
same,normalized growth,"locus YKL067W, strain YNK1, active compounds read low",0.794
same,normalized growth,"locus YKL101W, strain HSL1, active compounds read low",0.716 (active)
same,normalized growth,"locus YKL193C, strain SDS22, active compounds read low",0.978
same,normalized growth,"locus YKL203C, strain TOR2, active compounds read low",0.803
same,normalized growth,"locus YLR113W, strain HOG1, active compounds read low",0.523 (active)
same,normalized growth,"locus YLR133W, strain CKI1, active compounds read low",0.835
same,normalized growth,"locus YLR403W, strain SFP1, active compounds read low",0.828
same,normalized growth,"locus YML070W, strain DAK1, active compounds read low",0.703
same,normalized growth,"locus YMR001C, strain CDC5, active compounds read low",0.97
same,normalized growth,"locus YMR205C, strain PFK2 (second series), active compounds read low",0.782
same,normalized growth,"locus YMR277W, strain FCP1, active compounds read low",0.981
same,normalized growth,"locus YNL006W, strain LST8, active compounds read low",0.981
same,normalized growth,"locus YNL020C, strain ARK1, active compounds read low",0.805
same,normalized growth,"locus YNL161W, strain CBK1, active compounds read low",0.976
same,normalized growth,"locus YNL183C, strain NPR1, active compounds read low",0.635
same,normalized growth,"locus YNL207W, strain RIO2, active compounds read low",0.97
same,normalized growth,"locus YNL222W, strain SSU72, active compounds read low",0.966
same,normalized growth,"locus YNL307C, strain MCK1 (second series), active compounds read low",0.791
same,normalized growth,"locus YOL078W, strain AVO1, active compounds read low",0.978
same,normalized growth,"locus YOL136C, strain PFK27, active compounds read low",0.75
same,normalized growth,"locus YOR061W, strain CKA2, active compounds read low",0.772
same,normalized growth,"locus YOR119C, strain RIO1, active compounds read low",0.806
same,normalized growth,"locus YOR231W, strain MKK1, active compounds read low",0.509 (active)
same,normalized growth,"locus YOR329C, strain SCD5, active compounds read low",0.986
same,normalized growth,"locus YPL031C, strain PHO85, active compounds read low",0.725
same,normalized growth,"locus YPL153C, strain RAD53, active compounds read low",0.599 (active)
same,normalized growth,"locus YPL204W, strain HRR25, active compounds read low",0.622 (active)
same,normalized growth,"locus YPL209C, strain IPL1, active compounds read low",0.977
same,normalized growth,"locus YPL256C, strain CLN2, active compounds read low",0.467 (active)
same,normalized growth,"locus YPR025C, strain CCL1, active compounds read low",0.975
same,normalized growth,"locus YPR106W, strain ISR1, active compounds read low",0.971
same,normalized growth,"locus YPR111W, strain DBF20, active compounds read low",0.967
same,normalized growth,"strain NNK1, active compounds read low",0.979
same,normalized growth,"strain TSCII, active compounds read low",0.983
